# Source: PubChem BioAssay AID449762 (Southern Research Specialized Biocontainment Screening …, 2010)
# The whole screen tested about 330,000 compounds, of which about 1,900 (0.58%) were called active. Not shown: some 4% with an inconclusive outcome. Cut-off read from the data, not from the text of the source: inconclusive = inhibition above about 70% without an active follow-up result; inactive = below that. The list is a sample of the results. Measured potencies and affinities stand elsewhere.
# Assay: M. tuberculosis growth inhibition, HTS (AID 449762);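 note: bacterial growth assessed after seven days of incubation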
# Details: M. tuberculosis H37Rv growth inhibition, 7H9 media; at 25 µM; active compounds read high
row,SMILES,inhibition
1,CC(C)(C(=O)O)c1ccc(C(O)CCCN2CCC(C(O)(c3ccccc3)c3ccccc3)CC2)cc1 (configuration not stated),6.01% (inactive)
2,Cc1ccc2cc(CCNC(=O)c3ccc4c(c3)OCO4)c(=O)[nH]c2c1C,-3.26% (inactive)
3,Cn1c(=O)n(C)c2cc(NC(=O)CCl)ccc21,64.7% (inactive)
4,Cn1ccc(NC(=O)CCl)n1,57.5% (inactive)
5,CSc1ccc(CCNS(=O)(=O)c2c(C)[nH]c(C)c2C(=O)N2CCCCC2)cc1,-2.39% (inactive)
6,Cc1ccc(NC(=O)C2CCC(CNC(=O)[C@@H]3Cc4ccccc4CN3)CC2)c(C)c1 (some centres not stated),7.99% (inactive)
7,Cn1c(O)c(/C=N/N2CCCCC2)c(=O)[nH]c1=O,-3.56% (inactive)
8,C=CCSC1=C(C#N)C(c2ccccc2C)CC(=O)N1 (configuration not stated),1.95% (inactive)
9,COc1c[nH]n(-c2ccccc2)c(=O)c1=O,2% (inactive)
10,COc1cc2[nH]c(=O)n(C3CCCCC3)c(=O)c2cc1OC,-2.86% (inactive)
11,COc1ccc([C@H]2CC(=O)C=C(c3ccc4[nH]ccc4c3)C2)cc1OC,55.7% (inactive)
12,O=C1C=C(c2ccc3ccccc3c2)C[C@@H](c2ccc(Cl)cc2)C1,19.3% (inactive)
13,O=C(Nc1ccc(F)c(F)c1)C1CCN(S(=O)(=O)c2cccc3nonc23)CC1,-5.72% (inactive)
14,Cn1nc(C(=O)Nc2cc(Cl)ccc2N2CCCC2)c2ccccc2c1=O,1.5% (inactive)
15,CC(=O)Nc1ccc(NC(=O)COc2ccc3c(c2)CCC3)cc1,1.68% (inactive)
16,Cc1cccnc1NC(=O)COc1ccc2c(c1)CCC2,54.8% (inactive)
17,O=C(c1ccc2snnc2c1)N1CCCCC1,-3.95% (inactive)
18,CCc1nnc(NC(=O)C2CC(=O)N(c3ccc(C)cc3)C2)s1 (configuration not stated),11.9% (inactive)
19,Cc1ccc(N2CC(C(=O)Nc3nccs3)CC2=O)cc1Cl (configuration not stated),10.9% (inactive)
20,COC(=O)/C(C#N)=C/c1c(-c2ccccc2)nc2n1CCS2,-12.2% (inactive)
21,CCNc1nc(NC(C)C)nc(NS(=O)(=O)c2ccc(N)cc2)n1,-9.39% (inactive)
22,CC(/C=C/c1ccco1)=N\NC(=O)c1cccnc1,-3.96% (inactive)
23,O=C(N/N=C/C=C/c1ccccc1)c1cccnc1,-0.94% (inactive)
24,COCCN1CSC(=S)N(Cc2ccco2)C1,66.9% (inactive)

row,SMILES,inhibition
1,CC(C)(C)N1CSC(=S)N(Cc2ccccc2)C1,65% (inactive)
2,S=C1NCN(Cc2ccco2)CN1Cc1ccco1,7.57% (inactive)
3,CC(C)N1CSC(=S)N(Cc2ccccc2)C1,64.3% (inactive)
4,O=C(CCN1C(=O)c2ccccc2C1=O)Nc1ccc(F)cc1,-6.8% (inactive)
5,CN(C)CCCN(C(=O)c1cc(-c2cccs2)nc2ccccc12)c1nc2c(F)cccc2s1,49.4% (inactive)
6,CN(C)CCCN(C(=O)c1nc2ccccc2s1)c1nc2ccc(F)cc2s1,-11.9% (inactive)
7,C[C@H](CO)N1C[C@H](C)[C@@H](CN(C)C(=O)NC2CCCCC2)Oc2ccc(NC(=O)Cn3cnnn3)cc2C1=O,4.07% (inactive)
8,Cc1c(C)c(C)c(CN2CCCC2)c(C)c1C,2.65% (inactive)
9,CNC(=O)c1ccc(NC(=O)CCc2c(C)noc2C)cc1,-12.4% (inactive)
10,CC[C@@]12C(=O)N(c3cccc(F)c3)C(=O)N1[C@H](c1ccc(F)cc1)[C@@H]1C(=O)N(C3CCCCC3)C(=O)[C@@H]12,0.17% (inactive)
11,CC(=O)Nc1ccc(N2C(C(C)=O)=NN(c3ccccc3)C2c2cccs2)cc1 (configuration not stated),1.3% (inactive)
12,CC(=O)C1=NN(c2ccccc2)C(c2cccs2)N1c1ccccc1 (configuration not stated),-3.16% (inactive)
13,CC(=O)OCC1=C(C(=O)O)N2C(=O)C(NC(=O)C(C)Cn3cc(Cl)cn3)C2SC1 (configuration not stated),-1.4% (inactive)
14,CCCSc1nsc(SCCC)c1C#N,-0.55% (inactive)
15,CN(Cc1ccccc1)C(=O)Cn1c(=O)oc2cc(S(=O)(=O)N3CCCC3)ccc21,-1.71% (inactive)
16,COc1cc(C2C(C(=O)C(C)(C)C)=C(O)C(=O)N2Cc2ccccc2)ccc1O (configuration not stated),1.41% (inactive)
17,Cc1ccc(NC(=O)c2oc3ccc(S(=O)(=O)N4CCOCC4)cc3c2C)cc1C,-7.43% (inactive)
18,COc1cccc(NC(=O)c2oc3ccc(S(=O)(=O)N4CCOCC4)cc3c2C)c1,58% (inactive)
19,O=C(O/N=C1/CCCc2occc21)c1ccccc1,6.31% (inactive)
20,CCCn1c(S(=O)(=O)O)nc2ccccc21,5.54% (inactive)
21,COc1cc2c(cc1OC)C(C)N(S(=O)(=O)c1cccs1)CC2 (configuration not stated),-12.1% (inactive)
22,O=C(NC1CCCC1)C(c1ccncc1)N(CCCN1CCOCC1)C(=O)c1ccc(-c2ccccc2)[nH]1 (configuration not stated),3.89% (inactive)
23,O=C(NC1CCCCC1)C(c1ccc(F)cc1)N(CCN1CCOCC1)C(=O)c1ccc(-c2ccccc2)[nH]1 (configuration not stated),42.3% (inactive)
